Experiment [1] in a line: qHTS assay to identify small molecule antagonists of the thyroid receptor (TR) signaling pathway (AID 743065). Also: nearly all actives have a fitted effect of over 55% in size. Also: potency is read from the fitted curve at half-maximal effect. Summed up:
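GH3.TRE-Luc rat pituitary cells (two TREs driving luciferase) were dosed with compound, then stimulated with 1 nM T3 (final) for 23.5 h at 37 C. ONE-Glo luminescence was the read-out, with CellTiter-Fluor fluorescence as the cytotoxicity counter-screen.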

The subject of experiment [2] is thyroid hormone receptor (rat, GH3 cells). Put plainly: qHTS assay to identify small molecule agonists of the thyroid receptor (TR) signaling pathway (AID 743066; calls by dose curve). On the technique in general: In qHTS, concentration-response curves come from the screen itself.
In experiment [3] the target is Estrogen receptor (Homo sapiens) (UniProt P03372). In words: qHTS assay to identify small molecule antagonists of the estrogen receptor alpha (ER-alpha) signaling pathway (AID 743069; active = well fitted curve in the direction sought with a large enough effect in the signal ratio in the repeat runs, not every such curve was filed as active; the % refers to the signal ratio). The essentials:
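Reporter cells (ER-alpha-bla, HEK293 background) are conditioned overnight in stripped-serum medium (2% charcoal-stripped FBS). Compound and 17beta-estradiol exposure runs 18 hr at 37C, 5% CO2.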

Experiment [4] is described as follows: qHTS assay to identify small molecule antagonists of the estrogen receptor alpha (ER-alpha) signaling pathway - cell viability counter screen (AID 743074; calls by dose curve;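 also: HEK293 cells carrying ER-alpha-UAS-bla reporter stimulated with 17beta-estradiol; nearly all actives have a fitted effect of over 45% in size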).
For experiment [5], the target named is Estrogen receptor (Homo sapiens) (UniProt P03372). Put plainly: qHTS assay to identify small molecule agonists of the estrogen receptor alpha (ER-alpha) signaling pathway (AID 743075; calls by dose curve;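 also: HEK293 GripTite cells with ER-alpha and UAS-driven beta-lactamase reporter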).
Estrogen receptor (Homo sapiens), sequence (P03372 whole entry, looked up): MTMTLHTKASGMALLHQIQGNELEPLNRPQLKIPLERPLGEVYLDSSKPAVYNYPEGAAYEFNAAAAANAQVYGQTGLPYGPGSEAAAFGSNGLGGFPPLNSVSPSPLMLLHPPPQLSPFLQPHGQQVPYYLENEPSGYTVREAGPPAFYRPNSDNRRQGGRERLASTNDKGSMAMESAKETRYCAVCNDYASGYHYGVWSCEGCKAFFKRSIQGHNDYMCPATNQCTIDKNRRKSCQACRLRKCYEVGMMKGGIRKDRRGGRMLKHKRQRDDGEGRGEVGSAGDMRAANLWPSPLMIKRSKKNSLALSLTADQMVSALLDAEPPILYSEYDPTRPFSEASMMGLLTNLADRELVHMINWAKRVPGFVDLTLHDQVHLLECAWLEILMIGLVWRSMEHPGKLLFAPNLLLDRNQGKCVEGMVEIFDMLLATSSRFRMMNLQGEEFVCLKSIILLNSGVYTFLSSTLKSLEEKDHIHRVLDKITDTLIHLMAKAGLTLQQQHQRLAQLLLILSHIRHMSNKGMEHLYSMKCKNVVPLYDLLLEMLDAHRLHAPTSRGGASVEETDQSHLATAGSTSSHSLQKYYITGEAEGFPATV
Experiment [6] shares this target. Put plainly: qHTS assay to identify small molecule agonists of the estrogen receptor alpha (ER-alpha) signaling pathway using the BG1 cell line (AID 743079). Also: nearly all actives have a fitted effect of over 20% in size.
The nature of experiment [7]: qHTS assay to identify small molecule antagonists of the estrogen receptor alpha (ER-alpha) signaling pathway using the BG1 cell line (AID 743080; calls by dose curve;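 also: BG1 cells stimulated with 17beta-estradiol alongside compound; series mostly up to about 70 µM; nearly all actives have a fitted effect of over 25% in size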). Summed up: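 Readout is ONE-Glo luminescence, taken 30 min at room temperature after reagent addition, preceded by a CellTiter-Fluor viability read; BG1-Luc-4E2 cells had received compound and 17beta-estradiol for 21.5 h at 37 C.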

The nature of experiment [8]: qHTS assay to identify small molecule antagonists of the estrogen receptor alpha (ER-alpha) signaling pathway using the BG1 cell line - cell viability counter screen (AID 743081).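 Also: compound given together with 17beta-estradiol as the ER stimulus; series mostly up to about 70 µM; nearly all actives have a fitted effect of over 45% in size.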
In another experiment the target is Aromatase (Homo sapiens) (UniProt P11511). Put plainly: qHTS assay to identify aromatase inhibitors (AID 743083). Also: nearly all actives have a fitted effect of over 55% in size. Also: potency is read from the fitted curve at half-maximal effect.
Aromatase (Homo sapiens), sequence (P11511 whole entry, looked up): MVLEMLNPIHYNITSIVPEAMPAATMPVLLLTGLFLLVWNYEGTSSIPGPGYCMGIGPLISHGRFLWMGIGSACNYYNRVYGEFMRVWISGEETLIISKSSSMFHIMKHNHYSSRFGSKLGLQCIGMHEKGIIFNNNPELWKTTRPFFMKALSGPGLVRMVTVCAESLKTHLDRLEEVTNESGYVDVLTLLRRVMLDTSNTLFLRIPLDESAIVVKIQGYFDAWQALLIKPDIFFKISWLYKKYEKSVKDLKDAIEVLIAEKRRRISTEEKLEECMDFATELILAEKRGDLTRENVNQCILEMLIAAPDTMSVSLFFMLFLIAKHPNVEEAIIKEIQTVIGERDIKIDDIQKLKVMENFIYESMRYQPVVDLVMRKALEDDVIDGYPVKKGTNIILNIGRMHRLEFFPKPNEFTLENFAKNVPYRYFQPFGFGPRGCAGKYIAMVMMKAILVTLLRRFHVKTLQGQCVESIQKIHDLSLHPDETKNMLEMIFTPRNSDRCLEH
Experiment [9] can be described thus: qHTS assay to identify aromatase inhibitors - cell viability counter screen (AID 743084).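 Also: cells stimulated with testosterone during compound exposure; nearly all actives have a fitted effect of over 55% in size.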 Also: potency is read from the fitted curve at half-maximal effect.
Experiment [10] deals with Aryl hydrocarbon receptor (Homo sapiens) (UniProt P35869). In words: qHTS assay to identify small molecule that activate the aryl hydrocarbon receptor (AhR) signaling pathway (AID 743085).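 Also: HG2L7.5c1 human HepG2 liver cells with stably integrated DRE-driven firefly reporter; series mostly up to about 70 µM; nearly all actives have a fitted effect of over 15% in size.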 The essentials:
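Steps: seed HepG2-AhR-luc cells; allow 5 h at 37C; pin-transfer test compound or vehicle; incubate 24 h at 37C; add viability dye (30 min, 37C) and read fluorescence; add luciferase substrate (30 min, RT) and read luminescence.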

Experiment [11] can be described thus: qHTS assay to identify small molecule that activate the aryl hydrocarbon receptor (AhR) signaling pathway - cell viability counter screen (AID 743086).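 Also: HepG2 liver cells carrying the AhR DRE luciferase reporter; series mostly up to about 70 µM; nearly all actives have a fitted effect of over 45% in size.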 Summed up: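 HepG2-AhR-luc (HG2L7.5c1) cells, 4000/well, treated 24 h at 37 C with compound; viability measured as CellTiter-Fluor fluorescence after 30 min in the same wells as the luciferase read.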
Experiment [12] concerns the target Peroxisome proliferator-activated receptor gamma (Homo sapiens) (UniProt P37231). Put plainly: qHTS assay to identify small molecule agonists of the peroxisome proliferator-activated receptor gamma (PPARg) signaling pathway (AID 743094; active = well fitted activation curve with a large enough effect in the signal ratio in the repeat runs, not every such curve was filed as active; the % refers to the signal ratio). Summed up: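 Compounds dissolved in DMSO were added to PPARg UAS-bla HEK293H cells for 17 h at 37C, and reporter expression was quantified by fluorescence intensity after 1 h with LiveBLAzer B/G FRET substrate.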

Experiment [13] in a line: qHTS assay to identify small molecule antagonists of the peroxisome proliferator-activated receptor gamma (PPARg) signaling pathway - cell viability counter screen (AID 743194). Also: nearly all actives have a fitted effect of over 55% in size. Summed up: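 Cytotoxicity counter screen in PPARg-bla HEK293H cells, same wells as reporter assay. Compounds plus 50 nM rosiglitazone (final) for 17 h at 37 C, then viability read by CellTiter-Glo luminescence.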

Experiment [14] in a line: qHTS assay for small molecule agonists of the antioxidant response element (ARE) signaling pathway (AID 743202; active = well fitted activation curve with a large enough effect in the signal ratio in the repeat runs, not every such curve was filed as active; the % refers to the signal ratio). Summed up: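 Agonist mode reporter screen: HepG2 cells with ARE-controlled beta-lactamase are incubated with test compounds for 16 h at 37 C, and beta-lactamase activity is measured as fluorescence of cleaved B/G FRET substrate.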
Experiment [15] can be described thus: qHTS assay for small molecule agonists of the antioxidant response element (ARE) signaling pathway - cell viability counter screen (AID 743203; calls by dose curve; also: nearly all actives have a fitted effect of over 55% in size). Summed up: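 Following 16 hrs of compound treatment at 37C, HepG2 cells with an ARE-controlled beta-lactamase gene were lysed with CellTiter-Glo. Luminescence was read after 30 min at room temperature.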
Experiment [16] in a line: qHTS assay for small molecule activators of the heat shock response signaling pathway - cell viability counter screen (AID 743209). Also: nearly all actives have a fitted effect of over 50% in size. Summed up: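 Readout: CellTiter-Glo luminescence, 30 min at room temperature. System: HSE-bla HeLa cells, 1500/well, plated overnight. Treatment: compounds in DMSO, 5 h at 37 C.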
Experiment [17] can be described thus: qHTS assay to identify small molecule agonists of the peroxisome proliferator-activated receptor delta (PPARd) signaling pathway - cell viability counter screen (AID 743211). Also: nearly all actives have a fitted effect of over 55% in size. Summed up:
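Viability of GeneBLAzer PPARd UAS-bla HEK293H cells was assessed after 17 h compound incubation at 37C, using CellTiter-Glo reagent added after the reporter read and luminescence recorded 30 min later.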

A short description of experiment [18]: qHTS assay for small molecule activators of the heat shock response signaling pathway (AID 743210; active = well fitted activation curve with a large enough effect in the signal ratio in the repeat runs, with a control signal flat, not every such curve was filed as active; the % refers to the signal ratio;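 also: HeLa cells with beta-lactamase reporter driven by heat shock elements; series mostly up to about 63 µM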). The essentials: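 Quantitative high-throughput format using an engineered HeLa line in which heat shock response elements drive beta-lactamase; after 5 h with compound, cells received a B/G FRET substrate and fluorescence was read.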
Experiment [19] deals with Peroxisome proliferator-activated receptor gamma (Homo sapiens) (UniProt P37231). In words: qHTS assay to identify small molecule antagonists of the peroxisome proliferator-activated receptor gamma (PPARg) signaling pathway (AID 743191; calls by dose curve; also: series mostly up to about 63 µM; nearly all actives have a fitted effect of over 30% in size). Summed up:
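GeneBLAzer PPARg UAS-bla HEK293H cells, 5 h post-plating, exposed to compounds 17 h at 37C. LiveBLAzer B/G FRET substrate added for 1 h at room temperature; beta-lactamase reporter read by fluorescence intensity.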

Several values for one entry are separate records, joined by “and”; a condition that tells them apart may be missing. Equal entries are not always repeated. Inconclusive results are not listed. A structure can be active in one record and inactive in another. Activity calls are given as the source filed them. Unless noted, calls follow the shape of the dose curve; as a rule, active = well fitted curve in the direction sought with a large enough effect in the repeat runs; inconclusive = weak or mixed curves; inactive = no such curve, though single readings can be large; an effect the other way counts as inactive or inconclusive.

Peroxisome proliferator-activated receptor gamma (Homo sapiens), sequence (P37231 whole entry, looked up): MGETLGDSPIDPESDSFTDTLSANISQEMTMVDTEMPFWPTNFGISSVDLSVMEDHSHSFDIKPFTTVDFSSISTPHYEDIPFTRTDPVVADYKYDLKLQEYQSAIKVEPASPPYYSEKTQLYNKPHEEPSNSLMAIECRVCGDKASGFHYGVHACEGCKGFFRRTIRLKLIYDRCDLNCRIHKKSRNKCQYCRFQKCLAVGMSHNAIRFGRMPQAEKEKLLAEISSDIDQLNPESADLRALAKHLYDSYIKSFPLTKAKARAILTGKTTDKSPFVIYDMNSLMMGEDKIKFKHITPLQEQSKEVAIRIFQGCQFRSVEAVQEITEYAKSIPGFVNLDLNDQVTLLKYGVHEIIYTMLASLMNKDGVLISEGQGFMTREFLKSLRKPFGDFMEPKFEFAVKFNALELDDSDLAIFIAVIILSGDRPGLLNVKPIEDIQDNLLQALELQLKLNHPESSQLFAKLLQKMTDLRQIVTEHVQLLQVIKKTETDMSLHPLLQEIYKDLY
Aryl hydrocarbon receptor (Homo sapiens), sequence (P35869 whole entry, looked up): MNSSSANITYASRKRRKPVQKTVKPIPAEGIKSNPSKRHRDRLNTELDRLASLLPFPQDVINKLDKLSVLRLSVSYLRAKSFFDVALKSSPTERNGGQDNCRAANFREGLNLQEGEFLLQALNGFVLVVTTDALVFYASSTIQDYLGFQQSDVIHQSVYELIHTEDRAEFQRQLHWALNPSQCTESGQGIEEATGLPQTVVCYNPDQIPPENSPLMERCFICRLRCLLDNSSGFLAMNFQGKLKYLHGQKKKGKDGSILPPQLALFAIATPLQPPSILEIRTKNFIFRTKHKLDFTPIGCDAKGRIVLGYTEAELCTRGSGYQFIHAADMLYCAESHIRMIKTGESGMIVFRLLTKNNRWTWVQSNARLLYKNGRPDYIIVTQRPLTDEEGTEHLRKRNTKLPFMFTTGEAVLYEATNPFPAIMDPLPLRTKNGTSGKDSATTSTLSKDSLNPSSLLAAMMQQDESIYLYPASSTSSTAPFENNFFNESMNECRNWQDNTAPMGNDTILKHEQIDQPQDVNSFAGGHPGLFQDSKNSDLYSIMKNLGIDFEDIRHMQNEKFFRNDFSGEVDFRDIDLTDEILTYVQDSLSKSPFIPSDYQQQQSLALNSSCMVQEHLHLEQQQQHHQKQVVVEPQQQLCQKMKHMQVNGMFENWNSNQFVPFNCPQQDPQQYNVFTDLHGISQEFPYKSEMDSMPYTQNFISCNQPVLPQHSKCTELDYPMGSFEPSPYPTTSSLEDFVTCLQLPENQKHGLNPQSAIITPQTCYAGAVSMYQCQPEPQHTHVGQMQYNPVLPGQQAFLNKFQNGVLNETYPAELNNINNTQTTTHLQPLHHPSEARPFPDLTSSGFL

Regarding `FC(F)(F)c1ccc(Cl)c(Cl)c1`, the Potency result in experiment [1], in experiment [2], in [3], in experiment [5], in [6] and in experiment [7] was “inactive” each time. The Potency entry (in experiment [8]; with Aromatase (Homo sapiens); in experiment [9]; in [10]; in [14]) was “inactive” throughout. Further, the molecule was classed as inactive in [4], in experiment [11], in [12], in [13], in experiment [15] and in [16]. The result in experiment [17] was inactive.

As to `O=C(O)c1cc(O)c(O)c(O)c1`, the Potency result in [1], in [2], in experiment [3], in experiment [5], in [6] and in experiment [7] was “inactive” each time. Further, the Potency result (in experiment [8]; with Aromatase (Homo sapiens); in experiment [10]; in experiment [18]) was “inactive” in each case. For the same molecule, the molecule was classed as inactive in experiment [4], in [12], in experiment [13], in experiment [15], in experiment [16] and in experiment [17]. Also, the Potency entry in [9] was “inactive and 49 µM (active)”.

Take `CC1CCC2CC1C2(C)C` (configuration not stated): the Potency entry (in [1]; in experiment [2]; in experiment [8]; with Aromatase (Homo sapiens); in experiment [9]; in [10]) was “inactive” throughout. Besides, in [14], the Potency result was “inactive”. In addition, the outcome in experiment [4], in experiment [11], in experiment [12], in experiment [19], in experiment [13] and in experiment [15] was inactive. Also, the call in [16] and in [17] was inactive.

For `CCCCCC/C(C=O)=C\c1ccccc1`, the Potency entry (in experiment [1]; in [2]; in [8]; with Aromatase (Homo sapiens); in experiment [9]; in experiment [10]) was “inactive” each time. For the same molecule, in experiment [14], the Potency result was “inactive”. Besides, the result in experiment [4], in experiment [11], in experiment [12], in [19], in experiment [13] and in [16] was inactive. The molecule was classed as inactive in experiment [17].

In the case of `CC[C@H](C)C(=O)O[C@H]1C[C@@H](C)C=C2C=C[C@H](C)[C@H](CC[C@@H]3C[C@@H](O)CC(=O)O3)[C@H]21`, the Potency in experiment [1] is 62 µM (active) and 54.2 µM (active); with Aromatase (Homo sapiens), 11.9 µM (active) and 34.9 µM (active) and 27.2 µM (active); in experiment [9], “inactive and 62 µM (active)”. In addition, the Potency result in [2], in [3], in experiment [5], in [6], in [8] and in [10] was “inactive” throughout. Besides, the outcome in experiment [4], in [11], in [12] and in [13] was inactive.

For the molecule `CC1CCC(C(C)C)C(O)C1` (configuration not stated), the Potency entry (in experiment [1]; in [2]; in experiment [8]; with Aromatase (Homo sapiens); in [9]; in experiment [10]) was “inactive” throughout. Further, the Potency result in experiment [14] was “inactive”. Besides, the molecule was classed as inactive in experiment [4], in experiment [11], in experiment [12], in [19], in experiment [13] and in experiment [16]. The molecule was classed as inactive in experiment [17].

As for `C[C@H]1C[C@@H]2[C@H]([C@@H](O)C[C@@]3(C)[C@H]2CC[C@]3(O)C(=O)CO)[C@@]2(C)C=CC(=O)C=C12`, the Potency entry (in [1]; in [2]; in experiment [8]; in the experiment with Aromatase (Homo sapiens); in experiment [9]; in experiment [10]) was “inactive” each time. Further, the Potency entry in experiment [14] is “inactive”. Besides, the result in experiment [4], in experiment [11], in [12], in experiment [19], in [13] and in experiment [16] was inactive. In addition, the molecule was called inactive in experiment [17].

Take `CCC(O)OCCCOC` (configuration not stated): the Potency result (in [1]; in [2]; in experiment [8]; in the experiment with Aromatase (Homo sapiens); in [9]; in experiment [10]) was “inactive” each time. For the same molecule, the Potency result in experiment [14] and in [18] was “inactive” each time. In addition, the outcome in [4], in experiment [11], in [12], in experiment [19], in [13] and in [15] was inactive. For the same molecule, the molecule was classed as inactive in [16] and in [17].

As to `O=c1[nH]c(=O)n([C@H]2C[C@H](O)[C@@H](CO)O2)cc1Br`, the Potency entry (in [1]; in experiment [2]; in experiment [3]; in [5]; in [8]; with Aromatase (Homo sapiens)) was “inactive” each time. Moreover, the Potency entry in experiment [9], in experiment [10] and in experiment [14] was “inactive” in each case. In addition, the outcome in experiment [4], in experiment [11], in experiment [12], in [13], in experiment [16] and in experiment [17] was inactive.

As to `O=c1[nH]nnc2ccccc12`, the Potency result (in experiment [1]; in experiment [2]; in [8]; with Aromatase (Homo sapiens); in experiment [9]; in experiment [10]) was “inactive” throughout. Besides, the Potency entry in [14] and in experiment [18] was “inactive” each time. Further, the call in experiment [4], in [11], in experiment [12], in experiment [19], in [13] and in [15] was inactive. Besides, the result in experiment [16] and in experiment [17] was inactive.
